Activity calls are given as the source filed them. How the calls were made is not given here.
The compounds below were run on Aerobactin synthetase IucA (Klebsiella pneumoniae, hypervirulent) (assay: IucA enzyme inhibition, biochemical, LOPAC library, absorbance readout (AID 1346212;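 further: 100% = no compound wells and 0% = no enzyme wells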)). Conditions: IucA enzyme assay, absorbance (OD) readout; stronger effect = lower value;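 tested at 8 µM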.

| SMILES | remaining activity |
| --- | --- |
| CC[C@H](CO)Nc1nc(NCc2ccccc2)c2ncn(C(C)C)c2n1 | 123% (inactive) |
| COc1cc(-c2ccc(=O)[nH]n2)ccc1OC(F)F | 119% (inactive) |
| COc1cc(NS(C)(=O)=O)ccc1Nc1c2ccccc2nc2ccccc12 | 108% (inactive) |
| C[C@@H](CN1CCC(Cc2ccccc2)CC1)[C@@H](O)c1ccc(O)cc1 | 92.9% (inactive) |
| CC(C)C(=O)c1c(C(C)C)nn2ccccc12 | 125% (inactive) |
| N[C@@H](CCC(=O)N[C@@H](CSN=O)C(=O)NCC(=O)O)C(=O)O | 119% (inactive) |
| O=C(O)CNC(=O)C(CS)Cc1ccccc1 (configuration not stated) | 119% (inactive) |
| Cc1cccc(C)c1NC(=O)C(C)N (configuration not stated) | 95.4% (inactive) |
| CC(C)c1ccc2c(c1)c(SC(C)(C)C)c(CC(C)(C)C(=O)O)n2Cc1ccc(Cl)cc1 | 113% (inactive) |
| C#C[C@]1(O)CC[C@H]2[C@@H]3CCC4=Cc5oncc5C[C@]4(C)[C@H]3CC[C@@]21C | 101% (inactive) |
| c1ccc(-c2ccccn2)nc1 | 75.1% (inactive) |
| N[C@H]1CONC1=O | 113% (inactive) |
| O=C1C(SCCO)=C(SCCO)C(=O)c2ccccc21 | 117% (inactive) |
| CC(=O)S[C@@H]1CC2=CC(=O)CC[C@]2(C)[C@H]2CC[C@@]3(C)[C@@H](CC[C@@]34CCC(=O)O4)[C@H]12 | 108% (inactive) |
| CCN1CCC[C@H]1CNC(=O)c1cc(S(N)(=O)=O)ccc1OC | 122% (inactive) |
| N[C@H](C(=O)O)[C@H]1C[C@@H]1C(=O)O | 93.8% (inactive) |
| COc1cc(CC(=O)O)ccc1O | 83.1% (inactive) |
